The values that follow come from PubChem BioAssay.

This is one part of the list. Active and inactive are the calls of the source. Unless noted, no rule for the calls is given here.

Assay [1] can be described thus: inhibition of Brca1/Bard1 split-luciferase complementation, confirmation, counter-screen for Mdm2/MdmX interaction inhibitor project, luminescence, single concentration (AID 504668). The conditions noted are these: Brca1/Bard1 bimolecular luciferase complementation counterscreen, at 8 µM, stronger effect = higher value. On the technique in general: Counterscreens check selectivity or assay interference.

The nature of assay [2]: inhibitors of PAF-induced NFkB signaling in CF airway cells, dose response, cell-based, uHTS hits, panel, cytotoxicity readout (AID 624344). The settings on record: CF bronchial epithelial cells, PAF-induced NFkB reporter inhibition, with PAF, run 1; at 79 µM (top of the series) unless noted.
Experiment in assay [3]: as above
The settings on record: CF bronchial epithelial cells, PAF-induced NFkB reporter inhibition, with PAF, run 2; at 79 µM (top of the series) unless noted.

Assay [4] deals with Tumor necrosis factor receptor superfamily member 10B (Homo sapiens) (UniProt O14763). The experiment in a line: caspase-8 TRAIL sensitization, hit retest, confirmation, cell-based, NB7+caspase-8, with/without TRAIL, luminescence panel (AID 651596; in the data active = activity above about 50%). The conditions noted are these: NB7 neuroblastoma + caspase-8, TRAIL sensitization, luminescence viability, with TRAIL, mean of runs, at 10 µM, stronger effect = higher value.

Experiment in assay [5]: as above
The settings on record: NB7 neuroblastoma + caspase-8, without TRAIL, luminescence viability, without TRAIL, mean of runs, at 10 µM.

The nature of assay [6]: HIF-2a reporter inhibitor retest, confirmation, luminescence, 786-0 RCC cells (AID 651580;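 active = mean inhibition across four replicates of at least 40 percent at the single tested concentration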). The conditions noted are these: HIF-2a luciferase reporter luminescence, overnight, at 18.8 µM, stronger effect = higher value. (In a reporter assay the amount or activity of a reporter protein is the signal.)
The nature of assay [7]: HIF-1a luciferase reporter signal reduction – MiaPaCa-2 cells, single concentration, counter-screen for HIF-2a inhibitor project, confirmation (AID 651589;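 active = mean inhibition of the reporter signal across four replicates at the single tested dose of 50% or more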). The conditions noted are these: MiaPaCa-2 HIF-1a luciferase reporter, desferoxamine, overnight; at 18.8 µM; stronger effect = higher value.

Sequence of Tumor necrosis factor receptor superfamily member 10B (Homo sapiens) (O14763 whole entry, looked up): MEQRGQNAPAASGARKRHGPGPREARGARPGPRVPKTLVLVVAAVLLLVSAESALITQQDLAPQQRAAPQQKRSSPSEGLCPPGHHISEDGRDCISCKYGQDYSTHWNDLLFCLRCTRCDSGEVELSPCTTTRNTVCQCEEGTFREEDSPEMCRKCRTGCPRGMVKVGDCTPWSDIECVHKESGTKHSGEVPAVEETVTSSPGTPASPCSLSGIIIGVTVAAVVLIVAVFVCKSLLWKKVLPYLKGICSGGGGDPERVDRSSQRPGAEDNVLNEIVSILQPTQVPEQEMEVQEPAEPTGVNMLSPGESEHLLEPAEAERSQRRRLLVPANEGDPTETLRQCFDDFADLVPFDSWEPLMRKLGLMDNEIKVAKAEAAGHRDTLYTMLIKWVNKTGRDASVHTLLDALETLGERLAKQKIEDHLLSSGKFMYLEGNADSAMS

As a reminder, the inhibition is the change of the read-out against control, counted positive when it falls. For `COc1ccc2[nH]c3c(c2c1)CCNC3=O`, the inhibition is 34.4% (active) in assay [1], 103% in assay [2] and 103% in assay [3].
For the molecule `Nc1ncnc(NCc2ccc(F)cc2)c1[N+](=O)[O-]`, the inhibition in assay [1] was 27% (active); in assay [2], 99%; in assay [3] it was 98.9%.
Consider `CCCCCN=C(N)N/N=C/c1c[nH]c2ccc(OC)cc12`, for which the inhibition in assay [1] is 30.4% (active). Also, the activity in assay [4] came to 96.9%; in assay [5] it was 98%.
The matching figures for `C(=N\Nc1nncc2ccccc12)/c1ccccn1`: 29.9% (active), 78.7% and 80.2%.
On the same counts, the results for `CCCCCc1cc(=O)oc2c(C(CCN3CCCCC3)c3cc(OC)c(OC)c(OC)c3)c(OC)cc(OC)c12` (stereo not given) are 26.6% (active), 45.4% and 36.5%.
Consider `Cc1ccc(-c2nn(C(C)(C)C)c3ncnc(N)c23)cc1`, for which the inhibition was 30.7% (active) in assay [1], 70.1% (active) in assay [6] and 93.8% (active) in assay [7].
For `CC(=O)Nc1ccc(NC2=Nc3ccccc3N3C2=Nc2c(c(C)nn2-c2ccccc2)C3c2ccccc2)cc1` (stereo not given), in assay [1], the inhibition is 32.1% (active). The results for the activity in assay [4] and in assay [5] were 89.4% and 73.6%, respectively.
The matching figures for `CC(NC(=O)Nc1nnc(C(F)(F)F)s1)(C(F)(F)F)C(F)(F)F`: 32.9% (active), 43.9% and 43.1%.
The matching figures for `O=C(CSc1ccccn1)Nc1nonc1[N+](=O)[O-]`: 29.3% (active), 30.1% and 58.2%.
For `O=C(Nc1ccc(OCC(F)(F)C(F)F)c(C(F)(F)F)c1)c1ccccc1O`, in assay [1], the inhibition was 28.2% (active). Moreover, the figures for the activity in assay [4] and in assay [5] were 67.8% and 68%, respectively.
In the case of `Cc1ccc(N(Cc2cc(=O)[nH]c3ccccc23)C(=O)CCl)cc1`, the figures for the inhibition in assay [1], in assay [6] and in assay [7] were 25.3% (active), 76.7% (active) and 107% (active), respectively. The activity in assay [4] stood at 99.1%; in assay [5] it was 99.3%.
`CCCCCc1ccc(OCCCC[n+]2ccccc2)c(CCCCC)c1`: the inhibition in assay [1] was 24.6% (active). The figures for the activity in assay [4] and in assay [5] were 24.6% and 56.7%, respectively.
For `O=C(C[C@@H]1C/C=C/CC[C@H](Cc2ccc(F)cc2)C(=O)OC[C@@H](Cc2ccccc2)NC1=O)N[C@H](CO)Cc1ccccc1`, in assay [1], the inhibition was 29.8% (active). Also, the values for the activity in assay [4] and in assay [5] were 87.7% and 95.8%, respectively.
For the molecule `COc1ccc(NC(=O)c2nc(S(=O)(=O)Cc3cccc(C)c3)ncc2Cl)c(OC)c1`, the inhibition in assay [1] is 23.1% (active). Moreover, the results for the activity in assay [4] and in assay [5] were 30% and 66.4%, respectively.
Regarding `CCCCC(O)(CCCC)C(=O)NN(C(=O)CCl)c1ccccc1`, the inhibition in assay [1] was 34% (active). In addition, the results for the activity in assay [4] and in assay [5] were 92.2% and 95.7%, respectively.
On to `Cc1ccc(C)c(C(=O)Cn2ncc(Cl)c(Cl)c2=O)c1`, for which the inhibition in assay [1] is 31.7% (active). Moreover, the activity in assay [4] stood at 99.7%; in assay [5] it was 99.3%.
On the same counts, the results for `CC(C)(C)c1ccc(C2CC2C(=O)N/N=C\c2ccc[nH]2)cc1` (stereo not given) are 30.5% (active), 79.5% and 96.8%.
Regarding `CC1CCc2c(sc3nc(C(C)(C)C)nc(N4CCN(C(=O)CCl)CC4)c23)C1` (stereo not given), the inhibition in assay [1] is 34.8% (active). Further, the activity in assay [4] is 98.8%; in assay [5], 99.2%.
The matching figures for `CN(C)c1ccnc2c[cH-]cc12.[Fe].c1ccc(-[c-]2[c-](-c3ccccc3)[c-](-c3ccccc3)[c-](-c3ccccc3)[c-]2-c2ccccc2)cc1` (stereo not given): 32% (active), 6.08% and -38.5%.
On the same counts, the results for `CCCCn1c(CCl)nc2cc(S(=O)(=O)N3CCOCC3)ccc21` are 30.4% (active), 92.6% and 76.2%.
With `Cc1ccc2nc(/C(C#N)=C\c3ccc([N+](=O)[O-])o3)[nH]c2c1`, the inhibition in assay [1] was 29.9% (active). For the same molecule, the activity worked out at 95.6% in assay [4] and 99% in assay [5].
On the same counts, the results for `O=C(/C=C/c1ccccc1)NC(NC(=S)Nc1ccc(Cl)cc1)C(Cl)(Cl)Cl` (stereo not given) are 23.7% (active), 37.1% and 30.2%.
On to `N#CC1(NC(=O)Cn2ncc(Cl)c(Cl)c2=O)CCCCC1`, for which the inhibition in assay [1] was 29.6% (active). Also, the figures for the activity in assay [4] and in assay [5] were 98.5% and 99.2%, respectively.
The matching figures for `CCCCCCCC[n+]1cccc2c3ccccc3ccc21`: 23.3% (active), 74.7% and 63.9%.
For the molecule `Cn1c(=O)c(C(=O)Nc2ccccn2)c(O)c2ccccc21`, the inhibition in assay [1] was 28.9% (active). Further, the activity in assay [4] turned out to be 60.7%; in assay [5], 58.8%.
On the same counts, the results for `CC(C)(C)c1ccc(C(=O)O/N=C(\N)c2ccccc2)cc1` are 23.3% (active), 99.4% and 99.6%.
The matching figures for `COC(=O)C1=C(C)N(Cc2ccccc2)C(=NCC(C)C)N[C@H]1c1cccc(C(F)(F)F)c1`: 26.2% (active), 25.1% and 6.62%.
On the same counts, the results for `CCCCCCCNC(=O)C1(CC2CC(c3ccc(Cl)cc3)=NO2)CCNCC1` (stereo not given) are 25.4% (active), 41.9% and 93.1%.
On to `COC(=O)Cc1ccc(NC(=O)c2ccc(C(C)(C)C)cc2)cc1`, for which the inhibition in assay [1] was 28.9% (active). Also, the activity turned out to be 76.2% in assay [4] and 77.3% in assay [5].
The matching figures for `O=C(CCl)N(C/C=C/c1ccccc1)c1ccc2c(c1)OCCO2`: 26.4% (active), 97.8% and 94%.
The matching figures for `N#Cc1nc(NCC(F)F)nc(Nc2cc(F)cc(F)c2)n1`: 28% (active), 63.2% and 71.3%.
For `COC(=O)c1sc(NC(=O)c2cc(-c3ccccc3)nc3ccccc23)c(C#N)c1C`, the inhibition in assay [1] was 35.4% (active). Besides, the activity in assay [4] amounted to 52.7%; in assay [5], 39.1%.
The matching figures for `NC(=O)c1oc2ccccc2c1NC(=O)c1ccc([N+](=O)[O-])o1`: 31.8% (active), 69.1% and 96.5%.
On to `Cn1c(N)c(C(=O)COC(=O)c2ccccc2C(=O)c2ccc(Cl)c([N+](=O)[O-])c2)c(=O)n(C)c1=O`, for which the inhibition in assay [1] is 26.2% (active). The activity in assay [4] amounted to 98.5%; in assay [5] it was 99%.
As to `CCN(CC)CCCNc1ccc(-c2nnc(-c3ccc(OCC(C)C)cc3)o2)cn1`, in assay [1], the inhibition is 23.9% (active). The activity in assay [4] is 82.5%; in assay [5], 97.9%.
The matching figures for `Cc1ccc2sc(N(CCCN(C)C)C(=O)CCS(=O)(=O)c3ccccc3)nc2c1C`: 29.9% (active), 62% and 93%.
